Results filed as inconclusive are left out. Where a call stands in place of a potency, no number is given. The source holds several records for some structures; these can differ, active in one and inactive in another. Calls of active or inactive are those of the source. Calls come from the whole dose curve.
Columns and labels:
[1] = target: Acetylcholinesterase (Homo sapiens) (UniProt P22303); test: Acetylcholinesterase (AChE) small molecule antagonists: colormetric cell-based qHTS assay (AID 1347395); note: nearly all actives have a fitted effect of over 30% in size
Sequence of Acetylcholinesterase (Homo sapiens) (P22303 whole entry, looked up): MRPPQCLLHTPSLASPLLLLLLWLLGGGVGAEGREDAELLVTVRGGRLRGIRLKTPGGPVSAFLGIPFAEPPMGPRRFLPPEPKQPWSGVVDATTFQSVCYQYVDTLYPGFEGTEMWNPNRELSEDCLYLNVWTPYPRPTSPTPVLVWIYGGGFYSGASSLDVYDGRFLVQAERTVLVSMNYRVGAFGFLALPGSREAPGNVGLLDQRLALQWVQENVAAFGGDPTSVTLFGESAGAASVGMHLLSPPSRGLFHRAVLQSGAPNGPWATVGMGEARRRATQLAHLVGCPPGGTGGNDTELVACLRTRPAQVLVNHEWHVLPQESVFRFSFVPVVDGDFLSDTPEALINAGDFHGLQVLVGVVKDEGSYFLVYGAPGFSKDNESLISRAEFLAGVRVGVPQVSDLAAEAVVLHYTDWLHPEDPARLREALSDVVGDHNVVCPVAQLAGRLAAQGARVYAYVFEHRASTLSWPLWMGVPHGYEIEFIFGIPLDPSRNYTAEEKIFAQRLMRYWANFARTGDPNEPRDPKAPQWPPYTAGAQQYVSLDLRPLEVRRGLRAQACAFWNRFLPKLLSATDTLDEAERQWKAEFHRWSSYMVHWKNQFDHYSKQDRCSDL
Summary of the method: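 SH-SY5Y cells attached overnight, exposed to compound 30 min at 37 C, then given DTNB/acetylthiocholine; after 90 min at 37 C, colorimetric thiocholine read gives cellular AChE activity.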

[2] = target: Acetylcholinesterase (Homo sapiens) (UniProt P22303); test: Acetylcholinesterase (AChE) small molecule antagonists: enzyme-based qHTS assay (AID 1347397); conditions: Potency: AChE enzyme activity inhibition; outcome: AChE enzyme activity inhibition; note: nearly all actives have a fitted effect of over 55% in size; note: potency is the fitted concentration of half-maximal effect
Summary of the method: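 Human recombinant acetylcholinesterase; substrate acetylthiocholine; thiocholine quantified with DTNB (colorimetric). Compound preincubation 30 min RT; reaction 10 min RT.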

[3] = target: Acetylcholinesterase (Homo sapiens) (UniProt P22303); test: Acetylcholinesterase (AChE) small molecule antagonists: fluorescence cell-based qHTS assay (AID 1347398); conditions: Potency: AChE activity; outcome: AChE activity; note: nearly all actives have a fitted effect of over 50% in size; note: potency is the fitted concentration of half-maximal effect
Summary of the method: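 Thiocholine generated from acetylthiocholine by SH-SY5Y cell AChE is detected with Thiolite Green (Ex/Em 490/520 nm) after 40 min at room temperature, following 30 min compound pretreatment at 37 C.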

[4] = target: Acetylcholinesterase (Homo sapiens) (UniProt P22303); test: Acetylcholinesterase (AChE) small molecule antagonists: enzyme-based qHTS assay with human liver microsomes (AID 1347399); conditions: Potency: qHTS inhibition; outcome: qHTS inhibition; note: nearly all actives have a fitted effect of over 60% in size
Summary of the method: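 Recombinant human AChE (50 mU/mL in the enzyme mix) and human liver microsomes (0.25 mg/mL final) were preincubated with compound and NADPH (0.25 mg/mL final) for 30 min at 37 C. Acetylthiocholine/DTNB was then added; thiocholine was read colorimetrically after 10 min at room temperature.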

Compound | Potency [1] | Potency [2] | Potency [3] | Potency [4] | activity, negative = inhibition [1] | activity change, negative = inhibition [2] | activity change, negative = inhibition [3] | activity change, negative = inhibition [4]
O=C1CCCc2c(O)cccc21 | inactive | inactive | inactive | inactive | – | – | – | –
CCN1CCc2nc(N)oc2CC1 | inactive | inactive | inactive | inactive | – | – | – | –
O=C1OCc2ccccc21 | inactive | inactive | inactive | inactive | – | – | – | –
Cc1ccc(C)c(S(=O)(=O)O)c1 | inactive | inactive | inactive | inactive | – | – | – | –
COC(=O)C1CCC(C(=O)OC)CC1 (stereo not given) | inactive | inactive | inactive | inactive | – | – | – | –
C=CCOc1cc(Cl)ccc1C(=O)NCCN(CC)CC | inactive | inactive | inactive | inactive | – | – | – | –
C/C=C/C=N/NC(=O)c1ccncc1 | inactive | inactive | inactive | inactive | – | – | – | –
O=C(NC(Cc1cc(=O)[nH]c2ccccc12)C(=O)O)c1ccc(Cl)cc1 (stereo not given) | inactive | inactive | inactive | inactive | – | – | – | –
CC(C)(C)C(=O)NCCCC(=O)O | inactive | inactive | inactive | inactive | – | – | – | –
O=C1c2ccccc2C(=O)C1c1ccc2cc(S(=O)(=O)O)cc(S(=O)(=O)O)c2n1 | inactive | inactive | inactive | inactive | – | – | – | –
O=C(O)CCNC(=O)c1ccccc1 | inactive | inactive | inactive | inactive | – | – | – | –
O=C(O[C@@H](C(=O)O)[C@@H](OC(=O)c1ccccc1)C(=O)O)c1ccccc1 | inactive | inactive | inactive | inactive | – | – | – | –
Cc1cc(Cl)c(C)cc1Cl | inactive | inactive | inactive | inactive | – | – | – | –
CCCCCCC(=O)O | inactive | inactive | inactive | inactive | – | – | – | –
CO[Si](CCCNCCNCCN)(OC)OC | inactive | inactive | inactive | inactive | – | – | – | –
C/C(=N\O)[C@@H](C)NCC(C)(C)CN[C@H](C)/C(C)=N/O | inactive | inactive | inactive | inactive | – | – | – | –
NC[C@H]1O[C@H](O[C@H]2[C@H](O)[C@@H](O[C@H]3O[C@H](CO)[C@@H](O)[C@H](N)[C@H]3O)[C@H](N)C[C@@H]2N)[C@H](N)[C@@H](O)[C@@H]1O | – | – | – | – | 1.64% [at 23.6 µM] (inactive) | 0.27% [at 23.6 µM] (inactive) | 4.18% [at 23.8 µM] (inactive) | 3.75% [at 23.6 µM] (inactive)
Cc1ncc(CSSCc2cnc(C)c(O)c2CO)c(CO)c1O | inactive | inactive | inactive | inactive | – | – | – | –
CCN(Cc1cccc(S(=O)(=O)O)c1)c1ccccc1 | inactive | inactive | inactive | inactive | – | – | – | –
CC(C)(CCC(=O)O)C(=O)O | inactive | inactive | inactive | inactive | – | – | – | –

Compound | Potency [1] | Potency [2] | Potency [3] | Potency [4] | activity, negative = inhibition [1] | activity change, negative = inhibition [2] | activity change, negative = inhibition [3] | activity change, negative = inhibition [4]
CC(=O)O[C@@H]1C(=O)O[C@@H]2[C@H]1OC(=O)[C@@H]2OC(C)=O | inactive | inactive | inactive | inactive | – | – | – | –
CCC(=O)c1c(O)cc(O)cc1O | inactive | inactive | inactive | inactive | – | – | – | –
COc1ccc2c(c1)CCCC2=O | inactive | inactive | inactive | inactive | – | – | – | –
CCC(=O)O | inactive | inactive | inactive | inactive | – | – | – | –
Cc1ccccc1Br | inactive | inactive | inactive | inactive | – | – | – | –
O=C(O)CCCC[P+](c1ccccc1)(c1ccccc1)c1ccccc1 | inactive | inactive | inactive | inactive | – | – | – | –
O=S(=O)(O)c1cccc(S(=O)(=O)O)c1 | inactive | inactive | inactive | inactive | – | – | – | –
Nc1nc(N)c2nc(CNc3ccc(C(=O)N[C@@H](CCC(=O)O)C(=O)O)cc3)cnc2n1 | inactive | inactive | inactive | inactive | – | – | – | –
Cc1ccc(OC(=O)CC(C)C)cc1 | inactive | inactive | inactive | inactive | – | – | – | –
CC1=CC[C@H]2C[C@@H]1C2(C)C | inactive | 63.9 µM (active) and inactive | 32 µM (active) and inactive | inactive | – | – | – | –
CCCCC(CC)COC(=O)CS (stereo not given) | inactive | inactive | inactive | inactive | – | – | – | –
CC(C)c1ccccc1N | inactive | inactive | inactive | inactive | – | – | – | –
Nc1ccc(/C=C/c2ccc(N)cc2S(=O)(=O)O)c(S(=O)(=O)O)c1 | – | – | – | – | -0.352% [at 0.435 µM] (inactive) | -0.809% [at 0.435 µM] (inactive) | 2.35% [at 0.439 µM] (inactive) | -0.084% [at 0.435 µM] (inactive)
NS(=O)(=O)c1cc2c(cc1Cl)CN(C1CCCCC1)C2=O | inactive | inactive | inactive | inactive | – | – | – | –
C[C@@H]1CCN(C(=O)[C@H](CCCN=C(N)N)NS(=O)(=O)c2cccc3c2NC[C@H](C)C3)[C@@H](C(=O)O)C1 | inactive | inactive | inactive | inactive | – | – | – | –
CCCC(C)C | inactive | inactive | inactive | inactive | – | – | – | –
[Cl][Nd]([Cl])[Cl] | inactive | inactive | inactive | inactive | – | – | – | –
NC(N)=Nc1nc(CSCC/C(N)=N/S(N)(=O)=O)cs1 | inactive | inactive | inactive | inactive | – | – | – | –
CCC/C=C/C=O | inactive | inactive | inactive | inactive | – | – | – | –
C1CCC(SSC2CCCCC2)CC1 | inactive | inactive | inactive | inactive | – | – | – | –

Compound | Potency [1] | Potency [2] | Potency [3] | Potency [4] | activity, negative = inhibition [1] | activity change, negative = inhibition [2] | activity change, negative = inhibition [3] | activity change, negative = inhibition [4]
CC(CCC(=O)O)(c1ccc(O)cc1)c1ccc(O)cc1 | inactive | inactive | inactive | inactive | – | – | – | –
CCCCC/C=C\C/C=C\CCCCCCCC(=O)OC | inactive | inactive | inactive | inactive | – | – | – | –
c1ccc(CC2=NCCN2)cc1 | inactive | inactive | inactive | inactive | – | – | – | –
NCC1CCC(C(=O)Oc2ccc(CCC(=O)O)cc2)CC1 (stereo not given) | inactive | inactive | inactive | inactive | – | – | – | –
C=CC(=O)OCCCCCCCCCC | inactive | inactive | inactive | inactive | – | – | – | –
CCCCCC(C)=O | inactive | inactive | inactive | inactive | – | – | – | –
CC[N+](CC)(CC(=O)Nc1c(C)cccc1C)Cc1ccccc1 (tested in a mixture with another compound) | inactive | inactive | inactive | inactive | – | – | – | –
C[C@@H]1C[C@H]2[C@@H]3CCC4=CC(=O)C=C[C@]4(C)[C@@]3(F)[C@@H](O)C[C@]2(C)[C@H]1C(=O)CO | inactive | inactive | inactive | inactive | – | – | – | –
CCCCN(CCCC)CCC(O)c1cc2c(Cl)cc(Cl)cc2c2cc(C(F)(F)F)ccc12 (stereo not given) | inactive | inactive | inactive | inactive | – | – | – | –
CC(=O)Oc1cccc(O)c1 | inactive | inactive | inactive | inactive | – | – | – | –
Cc1nnc(C(=O)NC(C)(C)c2nc(C(=O)NCc3ccc(F)cc3)c(O)c(=O)n2C)o1 | inactive | inactive | inactive | inactive | – | – | – | –
C/C=C1/CC2C=CC1C2 (stereo not given) | inactive | inactive | inactive | inactive | – | – | – | –
CCCc1ccc(OCC(=O)N2CCN(C(=O)COc3ccc(CCC)cc3OC)CC2)c(OC)c1 | inactive | inactive | inactive | inactive | – | – | – | –
CC(C)N=C=NC(C)C | inactive | inactive | inactive | inactive | – | – | – | –
Cc1cc(=O)oc2cc(O)ccc12 | inactive | inactive | inactive | inactive | – | – | – | –
CCCN(C1CCN(C(=O)C2CCNCC2)CC1)[C@@H]1CCc2ccc(OC)cc2C1 | inactive | inactive | inactive | inactive | – | – | – | –
O=C(O)c1ccc(C(=O)O)c(C(=O)O)c1 | inactive | inactive | inactive | inactive | – | – | – | –
Cc1ccccc1OCC1CO1 (stereo not given) | inactive | inactive | inactive | inactive | – | – | – | –
CC(CC=O)CCCC(C)(C)O (stereo not given) | inactive | inactive | inactive | inactive | – | – | – | –
O=C1c2ccccc2C(=O)c2c1ccc(O)c2O | inactive | inactive | inactive | inactive | – | – | – | –
